According to PubChem BioAssay (Tox21):
Inconclusive results are not listed. Activity calls are given as the source filed them. Unless noted, calls follow the shape of the dose curve; as a rule, active = well fitted curve in the direction sought with a large enough effect in the repeat runs; inconclusive = weak or mixed curves; inactive = no such curve, though single readings can be large; an effect the other way counts as inactive or inconclusive.

Tests used:
[1] = qHTS assay to identify aromatase inhibitors - cell viability counter screen (AID 743084);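 also: cells stimulated with testosterone during compound exposure; nearly all actives have a fitted effect of over 55% in size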
[2] = target: Aryl hydrocarbon receptor (Homo sapiens) (UniProt P35869); assay: qHTS assay to identify small molecule that activate the aryl hydrocarbon receptor (AhR) signaling pathway (AID 743085);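 also: HG2L7.5c1 human HepG2 liver cells with stably integrated DRE-driven firefly reporter; series mostly up to about 70 µM; nearly all actives have a fitted effect of over 15% in size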
Outline: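 Compounds were tested in HepG2 hepatocellular carcinoma cells harbouring a stably integrated luciferase gene under control of 20 DREs. Increased reporter signal after 24 h treatment at 37C was taken as AhR activation.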

[3] = qHTS assay to identify small molecule that activate the aryl hydrocarbon receptor (AhR) signaling pathway - cell viability counter screen (AID 743086);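 also: HepG2 liver cells carrying the AhR DRE luciferase reporter; series mostly up to about 70 µM; nearly all actives have a fitted effect of over 45% in size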
Outline: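 HepG2-AhR-luc (HG2L7.5c1) cells, 4000/well, treated 24 h at 37 C with compound; viability measured as CellTiter-Fluor fluorescence after 30 min in the same wells as the luciferase read.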

[4] = target: Peroxisome proliferator-activated receptor gamma (Homo sapiens) (UniProt P37231); assay: qHTS assay to identify small molecule agonists of the peroxisome proliferator-activated receptor gamma (PPARg) signaling pathway (AID 743094; active = well fitted activation curve with a large enough effect in the signal ratio in the repeat runs, not every such curve was filed as active; the % refers to the signal ratio)
Outline: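 HEK293H PPARg-bla cells, 5 h settle at 37C/5% CO2; compound (DMSO) 17 h, 37C; B/G FRET substrate 1 h RT; fluorescence intensity read-out. qHTS format.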

[5] = qHTS assay to identify small molecule antagonists of the peroxisome proliferator-activated receptor gamma (PPARg) signaling pathway - cell viability counter screen (AID 743194); conditions: Potency: co-treated with 50 nM rosiglitazone unless noted; also: nearly all actives have a fitted effect of over 55% in size
Outline: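 Cytotoxicity counter screen in PPARg-bla HEK293H cells, same wells as reporter assay. Compounds plus 50 nM rosiglitazone (final) for 17 h at 37 C, then viability read by CellTiter-Glo luminescence.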

[6] = qHTS assay for small molecule agonists of the antioxidant response element (ARE) signaling pathway (AID 743202; active = well fitted activation curve with a large enough effect in the signal ratio in the repeat runs, not every such curve was filed as active; the % refers to the signal ratio)
Outline: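 HepG2 ARE-bla cells; 16 h treatment at 37 C; FRET-based beta-lactamase fluorescence read after 2 h substrate incubation at room temperature.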

[7] = qHTS assay for small molecule agonists of the antioxidant response element (ARE) signaling pathway - cell viability counter screen (AID 743203; calls by dose curve; also: nearly all actives have a fitted effect of over 55% in size)
Outline: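 Luminescence read-out (CellTiter-Glo, 30 min at room temperature) measured cell viability in the same wells as the ARE beta-lactamase reporter. HepG2 ARE-bla cells were treated with compounds for 16 hrs at 37C/5% CO2.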

[8] = qHTS assay for small molecule activators of the heat shock response signaling pathway - cell viability counter screen (AID 743209); also: nearly all actives have a fitted effect of over 50% in size
Outline: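 HSE-bla HeLa; 1500 cells/well; overnight 37 C, 5% CO2; compound 5 h 37 C; LiveBLAzer B/G substrate 2.5 h RT; CellTiter-Glo 30 min RT; luminescence.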

[9] = qHTS assay to identify small molecule agonists of the peroxisome proliferator-activated receptor delta (PPARd) signaling pathway - cell viability counter screen (AID 743211); also: nearly all actives have a fitted effect of over 55% in size
Outline: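 Counter screen for cytotoxicity run in parallel with the PPARd reporter screen. Beta-lactamase reporter HEK293H cells exposed to compounds 17 h; ATP-based CellTiter-Glo luminescence quantified viability.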

[10] = target: Peroxisome proliferator-activated receptor delta (Homo sapiens) (UniProt Q03181); assay: qHTS assay to identify small molecule agonists of the peroxisome proliferator-activated receptor delta (PPARd) signaling pathway (AID 743212; calls by dose curve)
Outline: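 Tox21 library screened in GeneBLAzer PPARd UAS-bla HEK293H cells. After compound treatment at 37 C, a FRET-based beta-lactamase substrate was applied for 2 h and fluorescence recorded.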

[11] = qHTS assay to identify small molecule antagonists of the peroxisome proliferator-activated receptor delta (PPARd) signaling pathway - cell viability counter screen (AID 743213); also: nearly all actives have a fitted effect of over 50% in size
Outline: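 PPARd-bla HEK293H cells (3000/well) got compound plus 300 nM L165041 agonist for 17 h at 37 C. Viability in the same wells came from CellTiter-Glo luminescence after 30 min at room temperature.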

[12] = target: Peroxisome proliferator-activated receptor delta (Homo sapiens) (UniProt Q03181); assay: qHTS assay to identify small molecule antagonists of the peroxisome proliferator-activated receptor delta (PPARd) signaling pathway (AID 743215; active = well fitted inhibition curve with a large enough effect in the signal ratio in the repeat runs, not every such curve was filed as active; the % refers to the signal ratio;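 also: cells stimulated with agonist L165041 at 300 nM final during compound exposure; series mostly up to about 62 µM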)
Outline: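 HEK293H GeneBLAzer PPARd UAS-bla reporter cells; cpd + L165041 300 nM final, 17 h 37 C; LiveBLAzer B/G FRET substrate 2 h RT; fluorescence intensity read-out. Antagonist mode.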

[13] = qHTS assay to identify small molecule agonists of the farnesoid-X-receptor (FXR) signaling pathway - cell viability counter screen (AID 743218); also: nearly all actives have a fitted effect of over 45% in size
Outline: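 Luminescence from CellTiter-Glo, read after 30 min at RT, reports viability of GeneBLAzer FXR-UAS-bla HEK 293T cells treated 16 h with compounds in the wells used for the beta-lactamase reporter.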

[14] = qHTS assay to identify small molecule antagonists of the farnesoid-X-receptor (FXR) signaling pathway - cell viability counter screen (AID 743221; active = well fitted cell-killing curve with a large enough effect in the repeat runs, not every such curve was filed as active; also: nearly all actives have a fitted effect of over 50% in size)
Outline: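 Multiplexed counter screen: viability of FXR-bla HEK 293T cells under agonist stimulation by chenodeoxycholic acid (50 uM, final) and test compound for 16 h at 37 C, measured by CellTiter-Glo luminescence in the reporter wells.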

[15] = target: Vitamin D3 receptor (Homo sapiens) (UniProt P11473); assay: qHTS assay to identify small molecule agonists of the vitamin D receptor (VDR) signaling pathway (AID 743222; calls by dose curve)
Outline: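 Beta-lactamase reporter readout (LiveBLAzer B/G FRET, 2 h RT) in VDR-bla cells after 16 h compound treatment at 37C, 5% CO2; cells pre-incubated 4 h before pin transfer of DMSO solutions.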

[16] = target: Vitamin D3 receptor (Homo sapiens) (UniProt P11473); assay: qHTS assay to identify small molecule antagonists of the vitamin D receptor (VDR) signaling pathway (AID 743223; active = well fitted inhibition curve with a large enough effect in the signal ratio in the repeat runs, not every such curve was filed as active; the % refers to the signal ratio)
Outline: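 Cells carrying a VDR-driven beta-lactamase reporter (VDR-bla) were co-treated with compound and 3 nM final 1alpha,25-dihydroxyvitamin D3 for 16 h at 37C; reporter activity was measured as FRET substrate fluorescence after 2 h at room temperature.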

[17] = target: Peroxisome proliferator-activated receptor gamma (Homo sapiens) (UniProt P37231); assay: qHTS assay to identify small molecule antagonists of the peroxisome proliferator-activated receptor gamma (PPARg) signaling pathway (AID 743191; calls by dose curve; also: series mostly up to about 63 µM; nearly all actives have a fitted effect of over 30% in size)
Outline: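 GeneBLAzer PPARg UAS-bla HEK293H cells, 5 h post-plating, exposed to compounds 17 h at 37C. LiveBLAzer B/G FRET substrate added for 1 h at room temperature; beta-lactamase reporter read by fluorescence intensity.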

[18] = target: Bile acid receptor (Homo sapiens) (UniProt Q96RI1); assay: qHTS assay to identify small molecule antagonists of the farnesoid-X-receptor (FXR) signaling pathway (AID 743217; active = well fitted inhibition curve with a large enough effect in the signal ratio in the repeat runs, not every such curve was filed as active; the % refers to the signal ratio)
Outline: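 Read-out: beta-lactamase FRET fluorescence (LiveBLAzer B/G substrate, 2 h, room temperature) in GeneBLAzer FXR-UAS-bla HEK 293T cells. Compounds were co-dosed with 50 uM chenodeoxycholic acid (final) and incubated 16 h at 37 °C.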

[19] = target: Bile acid receptor (Homo sapiens) (UniProt Q96RI1); assay: qHTS assay to identify small molecule agonists of the farnesoid-X-receptor (FXR) signaling pathway (AID 743220; active = well fitted activation curve with a large enough effect in the signal ratio in the repeat runs, not every such curve was filed as active; the % refers to the signal ratio)
Outline: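 FXR-UAS-bla HEK 293T cells carrying a UAS-driven beta-lactamase reporter were plated for 5 h at 37C/5% CO2, then exposed to DMSO-dissolved Tox21 10K compounds for 16 h at 37C. A LiveBLAzer B/G FRET substrate was loaded for 2 h at room temperature before fluorescence reading.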

[20] = qHTS assay for small molecule activators of the heat shock response signaling pathway (AID 743210; active = well fitted activation curve with a large enough effect in the signal ratio in the repeat runs, with a control signal flat, not every such curve was filed as active; the % refers to the signal ratio;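 also: HeLa cells with beta-lactamase reporter driven by heat shock elements; series mostly up to about 63 µM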)
Outline: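 Following overnight attachment, HSE-bla HeLa cells received test compounds for 5 h at 37 C; beta-lactamase activity was then detected via FRET substrate fluorescence.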

Measured: Potency

Vitamin D3 receptor (Homo sapiens), sequence (P11473 whole entry, looked up): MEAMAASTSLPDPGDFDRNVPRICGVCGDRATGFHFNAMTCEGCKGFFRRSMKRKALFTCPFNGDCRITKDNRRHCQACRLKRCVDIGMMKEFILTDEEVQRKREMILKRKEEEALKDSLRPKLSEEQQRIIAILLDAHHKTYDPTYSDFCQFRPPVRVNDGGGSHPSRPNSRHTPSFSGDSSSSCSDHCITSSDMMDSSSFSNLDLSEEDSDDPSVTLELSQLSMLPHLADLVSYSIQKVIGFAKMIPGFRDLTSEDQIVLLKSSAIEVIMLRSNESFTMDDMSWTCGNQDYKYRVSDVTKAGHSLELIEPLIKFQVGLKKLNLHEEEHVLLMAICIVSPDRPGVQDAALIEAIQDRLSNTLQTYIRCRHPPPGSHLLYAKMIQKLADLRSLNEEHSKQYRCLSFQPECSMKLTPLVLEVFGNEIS
Peroxisome proliferator-activated receptor gamma (Homo sapiens), sequence (P37231 whole entry, looked up): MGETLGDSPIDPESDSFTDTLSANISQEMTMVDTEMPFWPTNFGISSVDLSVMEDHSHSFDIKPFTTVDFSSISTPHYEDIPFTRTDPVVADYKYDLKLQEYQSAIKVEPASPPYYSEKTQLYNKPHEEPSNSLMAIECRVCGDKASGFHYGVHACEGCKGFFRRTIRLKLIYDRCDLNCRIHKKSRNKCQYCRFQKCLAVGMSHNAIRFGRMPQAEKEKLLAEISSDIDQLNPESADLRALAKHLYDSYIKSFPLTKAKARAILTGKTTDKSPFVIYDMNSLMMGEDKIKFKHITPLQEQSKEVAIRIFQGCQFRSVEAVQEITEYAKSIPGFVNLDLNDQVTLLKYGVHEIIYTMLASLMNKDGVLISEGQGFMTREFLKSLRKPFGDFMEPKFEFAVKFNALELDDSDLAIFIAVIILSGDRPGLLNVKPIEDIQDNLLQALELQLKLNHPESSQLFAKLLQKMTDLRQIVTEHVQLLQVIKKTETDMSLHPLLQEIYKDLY
Peroxisome proliferator-activated receptor delta (Homo sapiens), sequence (Q03181 whole entry, looked up): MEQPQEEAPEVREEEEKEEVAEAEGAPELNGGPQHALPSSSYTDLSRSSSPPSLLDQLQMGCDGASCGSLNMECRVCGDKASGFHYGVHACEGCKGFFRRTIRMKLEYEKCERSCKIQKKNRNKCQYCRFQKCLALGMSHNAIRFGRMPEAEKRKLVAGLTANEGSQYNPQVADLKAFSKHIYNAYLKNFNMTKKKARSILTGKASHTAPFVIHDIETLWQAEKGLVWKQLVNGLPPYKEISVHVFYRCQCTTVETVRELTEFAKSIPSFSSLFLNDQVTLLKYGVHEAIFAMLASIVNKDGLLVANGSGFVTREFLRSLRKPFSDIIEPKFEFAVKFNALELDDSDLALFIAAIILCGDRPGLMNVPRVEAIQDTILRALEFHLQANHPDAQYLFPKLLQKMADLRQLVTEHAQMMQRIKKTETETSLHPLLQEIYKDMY
Bile acid receptor (Homo sapiens), sequence (Q96RI1 whole entry, looked up): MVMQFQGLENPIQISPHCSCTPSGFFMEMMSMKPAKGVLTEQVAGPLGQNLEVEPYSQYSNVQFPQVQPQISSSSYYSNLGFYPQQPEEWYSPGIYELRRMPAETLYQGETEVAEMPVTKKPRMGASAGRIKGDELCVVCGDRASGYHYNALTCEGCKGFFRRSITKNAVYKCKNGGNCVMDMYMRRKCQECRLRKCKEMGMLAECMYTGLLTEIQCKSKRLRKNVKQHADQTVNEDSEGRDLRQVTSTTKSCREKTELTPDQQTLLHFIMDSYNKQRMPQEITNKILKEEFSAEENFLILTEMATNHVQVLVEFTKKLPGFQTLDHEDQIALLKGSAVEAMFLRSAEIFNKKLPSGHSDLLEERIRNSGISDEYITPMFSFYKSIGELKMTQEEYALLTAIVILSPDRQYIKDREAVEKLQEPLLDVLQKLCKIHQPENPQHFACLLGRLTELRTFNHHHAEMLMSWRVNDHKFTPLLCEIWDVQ
Aryl hydrocarbon receptor (Homo sapiens), sequence (P35869 whole entry, looked up): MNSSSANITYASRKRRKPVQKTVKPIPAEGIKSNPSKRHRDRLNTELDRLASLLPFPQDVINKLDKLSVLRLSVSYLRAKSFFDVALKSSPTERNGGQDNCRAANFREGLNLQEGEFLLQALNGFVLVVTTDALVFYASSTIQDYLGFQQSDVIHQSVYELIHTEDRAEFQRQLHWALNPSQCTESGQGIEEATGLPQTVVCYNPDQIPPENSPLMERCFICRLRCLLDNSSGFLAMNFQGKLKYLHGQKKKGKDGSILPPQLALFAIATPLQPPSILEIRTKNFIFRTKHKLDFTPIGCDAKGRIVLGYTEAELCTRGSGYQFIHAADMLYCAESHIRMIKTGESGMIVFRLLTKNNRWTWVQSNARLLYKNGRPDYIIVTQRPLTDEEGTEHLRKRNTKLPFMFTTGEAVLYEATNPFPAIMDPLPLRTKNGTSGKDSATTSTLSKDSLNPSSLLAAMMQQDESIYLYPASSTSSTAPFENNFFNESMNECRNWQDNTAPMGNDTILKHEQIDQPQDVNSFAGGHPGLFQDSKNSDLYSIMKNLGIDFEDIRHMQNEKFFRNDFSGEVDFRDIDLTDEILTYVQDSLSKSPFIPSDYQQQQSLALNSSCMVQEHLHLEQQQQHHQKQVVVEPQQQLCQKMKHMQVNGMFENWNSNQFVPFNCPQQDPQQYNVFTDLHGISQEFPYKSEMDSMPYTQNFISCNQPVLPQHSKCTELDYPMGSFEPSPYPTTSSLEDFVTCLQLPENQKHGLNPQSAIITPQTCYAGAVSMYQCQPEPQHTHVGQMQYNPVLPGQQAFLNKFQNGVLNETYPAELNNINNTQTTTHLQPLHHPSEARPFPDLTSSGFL

CCCCCC(C)=O
not listed: [17] | [18] | [19] | [20]
inactive: all other assays above

NC(=O)NC(N)=O
not listed: [5] | [11] | [15] | [16] | [18] | [19] | [20]
inactive: all other assays above

CC1(C)[C@@H](O[C@H]2O[C@H](C(=O)O)[C@@H](O)[C@H](O)[C@H]2O[C@@H]2O[C@H](C(=O)O)[C@@H](O)[C@H](O)[C@H]2O)CC[C@]2(C)[C@H]3C(=O)C=C4[C@@H]5C[C@@](C)(C(=O)O)CC[C@]5(C)CC[C@@]4(C)[C@]3(C)CC[C@@H]12
not listed: [4] | [6] | [10] | [12] | [17] | [18] | [19] | [20]
inactive: all other assays above

OB(O)O
not listed: [4] | [5] | [6] | [17] | [20]
inactive: all other assays above

N#CCC(=O)O
not listed: [4] | [6] | [17] | [18] | [19]
inactive: all other assays above

O=c1n(CCCN2CCN(c3cccc(Cl)c3)CC2)nc2ccccn12
inactive: [1] | [2] | [3] | [5] | [7] | [8] | [9] | [13] | [14]

CC1=CC(=O)CC(C)(C)C1
not listed: [4] | [6] | [8] | [17] | [18] | [19] | [20]
inactive: all other assays above

CC1(C)C(=O)N(Cl)C(=O)N1Cl
not listed: [3] | [6] | [10] | [11] | [12] | [18] | [19]
inactive: all other assays above

CCCOCC(C)O (configuration not stated)
not listed: [3] | [17] | [18] | [19] | [20]
inactive: all other assays above

C=CC(C)(C)C
not listed: [4] | [5] | [6] | [17] | [18] | [19] | [20]
inactive: all other assays above

Cc1ccc(C)c(S(=O)(=O)O)c1
not listed: [4] | [8] | [17] | [18] | [19]
inactive: all other assays above

CC(C)(CO)CO
not listed: [4] | [15] | [16] | [17] | [18] | [19]
inactive: all other assays above

CN=C(NC#N)NCCSCc1nc[nH]c1C
not listed: [4] | [6] | [8] | [17]
inactive: all other assays above

Cc1cc(CC(=O)O)n(C)c1C(=O)c1ccc(Cl)cc1
not listed: [4] | [11] | [17] | [20]
inactive: all other assays above

CC(=O)OCc1ccc2c(c1)OCO2
not listed: [4] | [8] | [10] | [11] | [12] | [17]
inactive: all other assays above

Cc1cccc(C)c1[N+](=O)[O-]
not listed: [3] | [8] | [18] | [19]
inactive: all other assays above

O=C1OC(=O)c2c(Cl)c(Cl)c(Cl)c(Cl)c21
not listed: [4] | [6] | [15] | [16] | [17] | [20]
inactive: all other assays above

CC(=O)C(C)C
not listed: [4] | [17] | [18] | [19]
inactive: all other assays above

CCCOC(=O)NCCCN(C)C
not listed: [4] | [6] | [10] | [12] | [17] | [18] | [19] | [20]
inactive: all other assays above
